Compound activity from PubChem.
Giardia kill – kills Giardia lamblia. AID 540267. Giardia lamblia trophozoite viability. 340,000 compounds, 0.15% hits. activity change, % at 7.66 µM, hits read low; in the data active = activity change below about -80%; inconclusive = between about -30% and that limit;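 note: parasites exposed to compound for two days anaerobically before the ATP read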
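Compounds were tested on trophozoites seeded at 100 cells/well and held 48 hrs at 37 deg C anaerobically. An ATP-based luminescent kit measured the remaining live cells.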
IL-1B inflam inh – inflammasome signaling inhibition, IL-1 beta readout | AID 743279 | activity change, % at 57.5 µM | 360,000 compounds, 4.7% hits | THP-1 LPS/ATP IL-1B secretion, AlphaLISA, 16 h; hits give low values; in the data active = activity change below about -50%; inconclusive = mostly about -30% to -49%
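Secreted IL-1B measured by AlphaLISA bead assay after 16 h compound exposure of THP-1 cells; compounds (final up to 57.5 uM) added 1 h before LPS (250 ng/mL) and ATP (1.25 mM) stimulation; lower signal means less secretion.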
ELG1 DNA repair – inhibitors of ELG1-dependent DNA repair in HEK293T cells; 330,000 compounds, 2.3% hits; Potency, µM (highest dose often 46.1 µM), inactives show at the top dose activity change, negative = inhibition, actives largely listed as inhibitors; HEK293T ELG1-luciferase reporter, luminescence, 16 h; DNA damage induced by 5-fluorouridine; note: potency is the fitted concentration of half-maximal effect; nearly all actives have a fitted effect of over 55% in size
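Luminescence from the luciferase reporter, measured 30 min after ONE-Glo reagent at room temperature, was the read-out. Beforehand, 2,000 cells per well were exposed for 16 hr at 37 °C to 5-fluorouridine together with compound or vehicle.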
DT40 TDP1 no CPT – qHTS for Inhibitors of human tyrosyl-DNA phosphodiesterase 1 (TDP1): qHTS in cells in absence of CPT; 420,000 compounds, 15% hits; DT40 Tdp1-/- hTDP1 cells, no CPT, ATP luminescence, 48 h; AID 686978, 2013; Potency, µM (series often up to 46.2 µM), for the others: at the highest dose activity change, negative = growth inhibition, usual class: inhibitors; note: potency is the fitted concentration of half-maximal effect; nearly all actives have a fitted effect of over 55% in size
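Stably hTDP1-transfected Tdp1-null chicken DT40 cells were treated with library compounds minus camptothecin and grown for at least 48 hr at 37 °C, after which cellular ATP was quantified by luminescence.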
TDP1 inh – inhibitors of human tyrosyl-DNA phosphodiesterase TDP1; Q9NUW8; recombinant TDP1, AlphaScreen DNA substrate cleavage; Potency, µM (top dose mostly 130 µM), without a hit: at the top dose activity change, negative = inhibition, hits mostly inhibitors; 350,000 compounds, 0.28% hits; AID 485290; note: potency is the fitted concentration of half-maximal effect; nearly all actives have a fitted effect of over 40% in size
Target sequence (Q9NUW8 whole entry, looked up): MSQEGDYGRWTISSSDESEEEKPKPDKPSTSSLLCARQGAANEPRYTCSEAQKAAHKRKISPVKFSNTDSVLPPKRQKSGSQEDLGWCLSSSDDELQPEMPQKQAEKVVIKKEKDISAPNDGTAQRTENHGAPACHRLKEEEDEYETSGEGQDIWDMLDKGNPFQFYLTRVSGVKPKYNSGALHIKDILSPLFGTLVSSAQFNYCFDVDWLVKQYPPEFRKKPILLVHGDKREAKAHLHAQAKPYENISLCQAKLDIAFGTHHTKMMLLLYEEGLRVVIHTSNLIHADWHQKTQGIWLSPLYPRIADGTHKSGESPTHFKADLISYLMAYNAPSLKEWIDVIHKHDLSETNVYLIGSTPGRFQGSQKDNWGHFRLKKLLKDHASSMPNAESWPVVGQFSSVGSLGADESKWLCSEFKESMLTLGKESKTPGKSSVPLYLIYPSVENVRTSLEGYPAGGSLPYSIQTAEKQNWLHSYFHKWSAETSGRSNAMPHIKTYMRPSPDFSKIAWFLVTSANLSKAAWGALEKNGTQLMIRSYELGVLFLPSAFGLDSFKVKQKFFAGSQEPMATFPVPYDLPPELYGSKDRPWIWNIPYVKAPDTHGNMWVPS
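Compounds were preincubated with Tdp1 (1 nM final) for 15 min at room temperature before substrate (15 nM final) started a 5 min reaction; beads (10 ug/ml final) were then added for 10 min before AlphaScreen detection.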
DT40 TDP1 CPT – DT40-hTDP1 cell growth loss with CPT. chicken DT40 Tdp1-/-;hTDP1 cells + 20 nM CPT, ATP luminescence, 48 h. AID 686979. Potency, µM (highest dose often 46.2 µM), for inactives: at the top dose activity change, negative = growth inhibition, most hits filed as inhibitors. 420,000 compounds, 12% hits; note: potency is the fitted concentration of half-maximal effect; nearly all actives have a fitted effect of over 55% in size
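Chicken DT40 Tdp1-/- cells stably complemented with human TDP1 were seeded at 400 cells/well in medium containing 20 nM camptothecin, exposed to pin-transferred compounds, and grown at 37 °C for at least 48 hr. Viability was read as ATP luminescence.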
ELG1 FLuc counter – luciferase inhibition in cell-free luciferin readout for ELG1 hits | shares compounds with ELG1 DNA repair | cell-free firefly luciferase luminescence counter-screen, ViewLux | Potency, µM (series often up to 46.1 µM), for the others: at the top dose activity change, negative = inhibition, most hits filed as inhibitors | 350 compounds, 3% hits; note: potency is the fitted concentration of half-maximal effect
ELG1-Luc inh – confirmation of human ELG1-dependent DNA repair inhibitors; shares compounds with ELG1 DNA repair; HEK293T ELG1-luciferase levels, luminescence; cells co-treated with 5-fluorouridine; Potency, µM (doses to about 46.1 µM), for the others: at the highest dose activity change, negative = inhibition, usual class: inhibitors; 670 compounds, 68% hits; AID 624248; note: potency is the fitted concentration of half-maximal effect; nearly all actives have a fitted effect of over 55% in size
ELG1-Luc MMS – MMS-stimulated human ELG1 repair inhibition, confirmed; Potency, µM (series often up to 46.1 µM), for the others: at the highest dose activity change, negative = inhibition, most hits filed as inhibitors; shares compounds with ELG1 DNA repair; 670 compounds, 53% hits; HEK293T luciferase-tagged ELG1 level, MMS stimulated; note: potency is the fitted concentration of half-maximal effect; nearly all actives have a fitted effect of over 60% in size
ELG1 5FU viab – confirmation of ELG1 repair inhibitors: viability with 5FU | shares compounds with ELG1 DNA repair | cell viability with 5-FU, ELG1-dependent repair | Potency, µM (highest dose often 46.1 µM), for the others: at the highest dose activity change, negative = viability loss, usual class: cytotoxic | 670 tested, under 10 active;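 note: ELG1-luc HEK293T cells cotreated with 5-fluorouridine at 10 µM final; potency is the fitted concentration of half-maximal effect; viability measured 16 h after compound addition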
ELG1 MMS viab – confirmation of ELG1 repair inhibitors: viability with MMS. Potency, µM (series often up to 46.1 µM), inactives show top-dose activity change, negative = viability loss, actives largely listed as cytotoxic. Cell viability with MMS, ELG1-dependent DNA repair. 670 compounds, 33% hits. shares compounds with ELG1 DNA repair;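 note: ELG1-luc HEK293T cells co-treated with 10 µM MMS; potency is the fitted concentration of half-maximal effect; viability read 16 h after compound addition; nearly all actives have a fitted effect of over 60% in size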
Cell viab unstim – counter-screen for ELG1 repair inhibitors: unstimulated cell viability; 900 compounds, 8% hits; Potency, µM (top dose mostly 45.9 µM), for inactives: at the top dose activity change, negative = loss of viability, actives largely listed as cytotoxic; cell viability counter-screen, unstimulated, luminescence; shares compounds with ELG1 DNA repair;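 note: potency is the fitted concentration of half-maximal effect; compound exposure lasted 16 hours before reading; nearly all actives have a fitted effect of over 55% in size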
FLuc enzyme – counter-screen for ELG1 repair inhibitors: firefly luciferase inhibition | shares compounds with ELG1 DNA repair | purified firefly luciferase, luminescence counter-screen | Potency, µM (titrated, usually from 57.5 µM), for inactives: at the top dose activity, negative = inhibition, usual class: inhibitors | 350 compounds, 10% hits | AID 624253; note: potency is the fitted concentration of half-maximal effect
Starred values were filed as active, the others as inactive; i = inactive; u = inconclusive; x = no result given; [ ] = remark or other dose. Most compounds without a hit are left out; they make up all but 19% or so of the library. Unless noted, calls come from the whole dose curve; as a rule, active = well fitted curve in the direction sought with a large enough effect; inconclusive = small, poorly fitted or top-dose-only effect, or another doubt; inactive = no such curve, though single readings can be large; an effect the other way counts as inactive or inconclusive. % is set by controls: 0 for no effect and ±100 for the full control effect.

SMILES	Giardia kill	IL-1B inflam inh	ELG1 DNA repair	DT40 TDP1 no CPT	TDP1 inh	DT40 TDP1 CPT	ELG1 FLuc counter	ELG1-Luc inh	ELG1-Luc MMS	ELG1 5FU viab	ELG1 MMS viab	Cell viab unstim	FLuc enzyme
CC(=O)Nc1ccc(SCC(=O)c2cc(C)n(Cc3cccs3)c2C)cc1	0	-1	u	-23%	2%	-16%	u	x	x	x	x	u	13µM*
CC(C)(C)OC(=O)N1CCC(c2c(C(=O)O)cnn2-c2ccccc2Cl)CC1	-9	17	-4%	-11%	-1%	-10%	x	x	x	x	x	x	x
CC(=O)c1ccc(NC(=O)c2cc(-c3ccc(C)s3)nc3ccccc23)cc1	x	x	x	-8%	-1%	-16%	x	x	x	x	x	x	x
O=C(CSc1nc2ccccc2o1)Nc1ccccc1N1CCCCCC1	-1	-1	3%	u	0%	u	4%	x	x	x	x	-20%	-8%
COC(=O)c1cn(NC(=O)c2cnccn2)c(=O)c2ccccc12	-7	170	-20%	7.3µM*	4%	7.3µM*	x	x	x	x	x	x	x
COc1cccc(/C=C/C(=O)OCC(=O)Nc2cccc(S(=O)(=O)N(C)C)c2)c1	5	29	9%	-18%	3%	-5%	x	x	x	x	x	x	x
CC(C)CCNC(=O)c1onc(CSc2ccc(F)c(F)c2)c1C(=O)NCCC(C)C	-14	-20	-12%	u	-2%	u	x	x	x	x	x	x	x
CCOC(=O)c1c(NC(=O)Cn2cc([N+](=O)[O-])cn2)sc2c1CCC2	16	10	1.8µM*	-6%	2%	2%	x	-9%	18µM*	5%	7.9µM*	u	x
O=[N+]([O-])c1ccccc1OCCNCc1ccccc1	2	-8	23%	u	x	-23%	x	x	x	x	x	x	x
CC(C)c1nc2sc3c(NCc4ccco4)ncnc3c2c2c1COC(C)(C)C2	-2	u	u	23µM*	2%	18µM*	21%	11µM*	13%	u	-2%	u	-3%
Cc1cccc(NC(=O)CSc2nc3ccccc3o2)c1	6	15	u	-2%	4%	-3%	67%	x	x	x	x	16%	-6%
CCCNC(=O)C(=O)Nc1ccc2c(c1)N(S(=O)(=O)c1cccs1)CCC2	5	20	3.3µM*	23µM*	-1%	15µM*	x	16µM*	5.6µM*	u	u	-10%	x
O=C1CCc2cc(NS(=O)(=O)c3ccccc3)cc3c2N1CC3	-3	14	28%	-19%	x	7%	26%	x	x	x	x	3%	1%
COc1cc(C2CC(=O)Nc3c2c(C)nn3-c2nncc(-c3ccccc3)n2)cc(OC)c1OC (stereo not given)	x	x	x	-9%	0%	u	x	x	x	x	x	x	x
CC1C(=O)N(Cc2cn(Cc3ccco3)nn2)CCS(=O)(=O)N1Cc1ccc(-c2ccc(F)cc2)cc1 (stereo not given)	x	5	x	u	x	u	x	x	x	x	x	x	x
COC(=O)c1cc(NC(=O)c2sc3ncn(Cc4cccc(F)c4)c(=O)c3c2C)cc(C(=O)OC)c1	x	x	x	u	2%	-27%	x	x	x	x	x	x	x
COc1ccc(CNc2cc(-c3ccccc3CN(C)C)ncn2)c(OC)c1	x	x	x	u	4%[56.1 µM]	-24%	x	x	x	x	x	x	x
CCC(C)(C)C1CCC2(CC1)NC(=O)N(CC(=O)N1CCN(S(=O)(=O)c3cc(C)ccc3C)CC1)C2=O (stereo not given)	-15	14	1%	u	1%	u	x	x	x	x	x	x	x
CCOc1ccc(CCNc2nc3c(-c4ccc(C)cc4)nnn3c3ccccc23)cc1OCC	x	x	x	u	-1%	0%	x	x	x	x	x	x	x
COCCOC(=O)c1cc(C(=O)c2cc(Cl)ccc2O)coc1=N	-5	-2	7%	-20%	8%	3%	x	x	x	x	x	x	x
CCCOc1ccc(F)cc1-c1cc(C(=O)NCc2ccccc2OC)[nH]n1	x	-19	x	u	x	u	x	x	x	x	x	x	x
CCCCn1c(N)c(N(Cc2ccccc2OC)C(=O)C(C)Oc2ccc(Cl)cc2)c(=O)[nH]c1=O (stereo not given)	-2	i	-3%	-11%	5%	-15%	x	x	x	x	x	x	x
O=C1CCc2cc(NS(=O)(=O)c3ccccc3)cc3c2N1CCC3	19	23	u	u	x	u	14%	x	x	x	x	6%	0%
CCOC(=O)c1c(N)sc2c1CCC(C)C2 (stereo not given)	-7	5	-3%	-4%	-2%	-26%	x	x	x	x	x	x	x
CC(=O)NC12CC3CC(C1)CC(C(=O)OCC(=O)c1cc(C)n(C)c1C)(C3)C2	-13	-3	u	u	6%	16µM*	x	x	x	x	x	-8%	x
Cc1sc2ncnc(N3CCC(C(=O)N(C)CC(=O)Nc4ccc(Cl)c(C(F)(F)F)c4)CC3)c2c1C	-9	-55*	3.7µM*	15µM*	0%	u	u	7.1µM*	7.1µM*	u	u	u	-15%
C=CCn1c(C)cc(C(=O)COC(=O)c2n[nH]c(=O)c3ccccc23)c1C	u	8	u	u	0%	u	x	x	x	x	x	-10%	x
O=C1C2C3C=CC(C3)C2C(=O)N1c1cccnc1 (stereo not given)	1	15	x	1%	-5%	-8%	x	x	x	x	x	x	x
